Potency and outcome data for 14 compounds are collected here from PubChem BioAssay (NCATS).

Results filed as inconclusive are left out. The source made the active and inactive calls. Unless noted, calls follow the shape of the dose curve; as a rule, active = well fitted curve in the direction sought with a large enough effect; inconclusive = small, poorly fitted or top-dose-only effect, or another doubt; inactive = no such curve, though single readings can be large; an effect the other way counts as inactive or inconclusive.

Experiment [1] can be described thus: MultiTox-Fluor Cytotoxicity Assay - LYMP1-001 - Live Cells (AID 947). Also: potency is read from the fitted curve at half-maximal effect.
The nature of experiment [2]: Cell Viability - LYMP1-002 - Assay at 16 hr (AID 948). Also: potency is read from the fitted curve at half-maximal effect. Put shortly: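 Human lymphoblastoid cells (LYMP1-002), 2500/well, were preincubated 5 hr at 37 C, then exposed to compounds for 16 hr at 37 C in complete medium. Cellular ATP was read by CellTiter-Glo luminescence after 30 min at room temperature; AC50 from Hill fits.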
Experiment [3] can be described thus: MultiTox-Fluor Cytotoxicity Assay - LYMP1-002 - Live Cells (AID 955). Also: potency is read from the fitted curve at half-maximal effect. The gist of the method: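 Read-out is live-cell protease activity (cell-permeant GF-AFC substrate, fluorescence Ex/Em=405/510), where a decrease indicates acute toxicity. Human lymphoblastoid cells were treated 16 hours at 37 C in a concentration series, and AC50 values came from standard Hill modelling.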

Experiment [4] in a line: MultiTox-Fluor Cytotoxicity Assay - LYMP1-003 - Dead Cells (AID 961). Also: nearly all actives have a fitted effect of over 70% in size. Also: potency is read from the fitted curve at half-maximal effect. Put shortly: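 Dead-cell protease release, detected as bis-AAF-R110 fluorescence at 485/520 nm, was measured in LYMP1-003 cells after 16 h compound treatment at 37 C. AC50 values came from Hill-modeled qHTS curves normalized to DMSO (0%) and 15 uM tetraoctylammonium bromide (100%).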
Experiment [5] in a line: MultiTox-Fluor Cytotoxicity Assay - LYMP1-003 - Live Cells (AID 962). Also: potency is read from the fitted curve at half-maximal effect. Put shortly:
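qHTS, 1536-well; 2500 cells/well LYMP1-003; 5 hr 37 C settle; cpd 16 hr 37 C; MultiTox-Fluor reagent 60 min RT; live-cell protease fluor. 405/510; Hill-fit AC50; tetraoctylammonium bromide pos. ctrl.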

The nature of experiment [6]: Cell Viability - LYMP1-003 - Assay at 24 hr (AID 963). Also: potency is read from the fitted curve at half-maximal effect. The gist of the method:
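Cells seeded at 2500/well, 5 hr at 37 C; compounds added; 24 hr at 37 C; CellTiter-Glo added, 30 min room temperature; luminescence read. Decrease in ATP taken as cytotoxicity, AC50 from Hill modelling.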

Experiment [7] is described as follows: Cell Viability - LYMP1-003 - Assay at 40 hr (AID 964). Also: nearly all actives have a fitted effect of over 60% in size. Also: potency is read from the fitted curve at half-maximal effect. Put shortly:
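Cells were seeded at 2500 per well and incubated 5 hr at 37 C. Compounds were added across a concentration series and left 40 hr at 37 C. CellTiter-Glo was added for 30 min at room temperature before luminescence reading.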

Experiment [8] in a line: Cell Viability - LYMP2-003 (AID 965).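 Also: cells exposed to compounds for 24 h before reading; nearly all actives have a fitted effect of over 50% in size.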 Also: potency is read from the fitted curve at half-maximal effect. Put shortly: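 Human lymphoblastoid cells (2500/well) were pre-incubated 5 hr at 37 C, then exposed to compounds over a concentration range for 24 hr at 37 C. Intracellular ATP was read by CellTiter-Glo luminescence; AC50 came from Hill-equation fits.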
Experiment [9] can be described thus: Cell Viability - LYMP2-004 (AID 966). Also: nearly all actives have a fitted effect of over 65% in size. Also: potency is read from the fitted curve at half-maximal effect. Put shortly: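 Cells seeded 2500/well, rested 5 hr at 37 C, dosed across a concentration series, incubated 24 hr at 37 C, then CellTiter-Glo added for 30 min at room temperature and luminescence read. Hill fitting gave AC50.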
Experiment [10] can be described thus: Cell Viability - LYMP2-009 (AID 968). Also: nearly all actives have a fitted effect of over 55% in size. Also: potency is read from the fitted curve at half-maximal effect.
Experiment [11] in a line: Cell Viability - LYMP2-011 (AID 969). Also: nearly all actives have a fitted effect of over 60% in size. Also: potency is read from the fitted curve at half-maximal effect. The gist of the method: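 2500 cells/well, 5 hr 37 C; compound added, 24 hr 37 C; CellTiter-Glo 30 min RT; luminescence. qHTS concentration-response, Hill-equation AC50. Tetraoctylammonium bromide positive control.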
Experiment [12] can be described thus: Cell Viability - LYMP2-013 (AID 970). Also: nearly all actives have a fitted effect of over 55% in size. Also: potency is read from the fitted curve at half-maximal effect. The gist of the method: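 qHTS; 2500 lymphoblastoid cells/well; 5 hr 37 C settle; cpd 24 hr 37 C; CellTiter-Glo, 30 min RT; luminescence. AC50 = Hill fit.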
Experiment [13] in a line: Cell Viability - LYMP2-015 (AID 971). Also: nearly all actives have a fitted effect of over 55% in size. Also: potency is read from the fitted curve at half-maximal effect. Put shortly:
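Luminescent ATP read-out (CellTiter-Glo) served as the viability measure after lymphoblastoid cells were exposed to compounds for 24 hours at 37 C. Concentration-response data were fitted with the Hill equation to give AC50.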

A short description of experiment [14]: Cell Viability - LYMP2-017 (AID 972). Also: nearly all actives have a fitted effect of over 55% in size. Also: potency is read from the fitted curve at half-maximal effect. The gist of the method: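 2500 cells/well, 5 h 37 C; cpd 24 h 37 C in complete medium; CellTiter-Glo, 30 min RT; luminescence (ATP). AC50 via Hill fit, qHTS.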
Experiment [15] in a line: Cell Viability - LYMP2-019 (AID 973). Also: nearly all actives have a fitted effect of over 55% in size. Also: potency is read from the fitted curve at half-maximal effect. The gist of the method:
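Luminescent ATP read-out (CellTiter-Glo, 30 min room temperature) served as the viability measure after 24 hr treatment of lymphoblastoid cells at 37 C. Concentration-response data were fitted to the Hill equation for AC50.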

Experiment [16] in a line: Cell Viability - LYMP2-021 (AID 974). Also: potency is read from the fitted curve at half-maximal effect. The gist of the method:
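Plate 2500 lymphoblastoid cells per well and incubate 5 hr at 37 C. Add compounds over a concentration range and incubate 24 hr at 37 C. Add CellTiter-Glo, wait 30 min at room temperature, read luminescence.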

The nature of experiment [17]: Cell Viability - LYMP2-023 (AID 975). Also: nearly all actives have a fitted effect of over 55% in size. Also: potency is read from the fitted curve at half-maximal effect. The gist of the method: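 2500 cells/well, 5 hr 37 C; cpd 24 hr 37 C; CellTiter-Glo, 30 min RT; luminescence. qHTS conc-response, Hill fit -> AC50. Pos ctrl tetraoctylammonium bromide.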
Experiment [18] in a line: MultiTox-Fluor Cytotoxicity Assay - LYMP1-002 - Dead Cells (AID 960). Also: nearly all actives have a fitted effect of over 60% in size. The gist of the method: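 LYMP1-002 cells 2500/well; 5 hr 37 C pre-incubation; compound 16 hr 37 C; MultiTox-Fluor reagent 60 min RT; dead-cell fluor Ex/Em 485/520. Norm. to DMSO (0%) vs 15 uM tetraoctylammonium bromide (100%); Hill AC50.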
Experiment [19] has as its target Pyruvate kinase PKM (Homo sapiens) (UniProt P14618). The experiment can be described thus: qHTS Assay for Activators of Human Muscle Pyruvate Kinase (AID 954; active = well fitted curve in the direction sought with a large enough effect, not every such curve was filed as active). Put shortly:
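Human PKM2 activity is measured as ATP generation, detected by luciferase-coupled luminescence. The enzyme (0.1 nM) acts on 0.5 mM PEP and 0.1 mM ADP for 1 h at ambient temperature; data are normalized to uninhibited and full-inhibition wells.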
A general note: In qHTS, concentration-response curves come from the screen itself.

Sequence of Pyruvate kinase PKM (Homo sapiens) (P14618 whole entry, looked up): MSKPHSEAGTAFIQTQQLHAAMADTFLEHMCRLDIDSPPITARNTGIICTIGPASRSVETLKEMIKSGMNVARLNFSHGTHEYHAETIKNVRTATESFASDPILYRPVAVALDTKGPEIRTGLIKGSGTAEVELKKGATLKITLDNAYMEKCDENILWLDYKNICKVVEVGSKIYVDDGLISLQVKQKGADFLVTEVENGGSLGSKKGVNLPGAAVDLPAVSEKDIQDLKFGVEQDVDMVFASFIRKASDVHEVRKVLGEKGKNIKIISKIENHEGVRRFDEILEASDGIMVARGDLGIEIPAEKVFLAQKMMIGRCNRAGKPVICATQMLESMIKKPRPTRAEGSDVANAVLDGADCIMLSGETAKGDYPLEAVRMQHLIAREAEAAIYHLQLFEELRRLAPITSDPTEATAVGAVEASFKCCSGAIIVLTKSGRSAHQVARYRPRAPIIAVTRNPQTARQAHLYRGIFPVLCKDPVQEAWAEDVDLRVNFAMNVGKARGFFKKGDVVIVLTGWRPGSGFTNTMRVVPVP

In the case of `CCCCOC(=O)c1ccccc1C(=O)OCc1ccccc1`, the Potency result in [1], in experiment [2], in [3], in experiment [4], in experiment [5] and in experiment [6] was “inactive” in each case. The Potency result in [7], in [8], in experiment [9], in [10], in [11] and in experiment [12] was “inactive” in each case. In addition, the Potency entry in experiment [13], in experiment [14], in experiment [15], in experiment [16] and in [17] was “inactive” each time.
For `OCCCBr`, the Potency result in [2], in experiment [3], in experiment [4], in experiment [5], in experiment [6] and in [7] was “inactive” in each case. Also, the Potency entry in [8], in [9], in [10], in experiment [11], in experiment [12] and in experiment [13] was “inactive” in each case. The Potency result in [14], in experiment [15], in experiment [16] and in experiment [17] was “inactive” each time. Also, the compound was classed as inactive in experiment [18].
With `Cc1nc(-c2ccc(-c3ccc(C(=O)N4CCc5cc6c(cc54)C4(CCN(C)CC4)CO6)cc3)c(C)c2)no1`, the call in experiment [19] was inactive.
For the compound `COC(C)(C)CCCC(C)C/C=C/C(C)=C/C(=O)OC(C)C` (stereo not given), the Potency result in experiment [1], in experiment [2], in experiment [3], in experiment [4], in experiment [5] and in experiment [6] was “inactive” in each case. Moreover, the Potency entry in [7], in [8], in [9], in [10], in experiment [11] and in [12] was “inactive” each time. Besides, the Potency entry in experiment [13], in experiment [14], in experiment [15], in experiment [16] and in experiment [17] was “inactive” throughout. Moreover, the call in experiment [18] was inactive.
Consider `O=C(O)COc1ccccc1`, for which the Potency entry in [2], in [3], in experiment [4], in experiment [5], in [6] and in [7] was “inactive” in each case. Further, the Potency result in experiment [8], in [9], in [10], in experiment [11], in experiment [12] and in [13] was “inactive” in each case. In addition, the Potency result in experiment [14], in experiment [15], in experiment [16] and in [17] was “inactive” throughout. Also, the call in experiment [18] was inactive.
As to `c1cc2ccc3cccc4ccc(c1)c2c34`, the Potency result in experiment [1], in [2], in [3], in experiment [4], in experiment [5] and in experiment [6] was “inactive” each time. Besides, the Potency entry in [7], in experiment [8], in [9], in experiment [10], in experiment [11] and in experiment [12] was “inactive” in each case. Moreover, the Potency result in experiment [13], in [14], in experiment [15], in experiment [16] and in experiment [17] was “inactive” throughout. Besides, in experiment [18], the call was inactive.
For `O=S(=O)(c1ccc(Cl)cc1)c1ccc(Cl)cc1`, the Potency result in experiment [1], in experiment [2], in experiment [3], in experiment [4], in [5] and in experiment [6] was “inactive” each time. Also, the Potency entry in experiment [7], in experiment [8], in [9], in experiment [10], in [11] and in experiment [12] was “inactive” in each case. Further, the Potency entry in experiment [13], in experiment [14], in experiment [15], in [16] and in experiment [17] was “inactive” each time. Also, the compound was called inactive in [18].
Take `O=[N+]([O-])c1cc([N+](=O)[O-])c2ccccc2c1`: the Potency entry in experiment [1], in [2], in [3], in experiment [4], in [5] and in [6] was “inactive” each time. Besides, the Potency entry in experiment [7], in experiment [8], in experiment [9], in [10], in experiment [11] and in experiment [12] was “inactive” in each case. Besides, the Potency result in experiment [13], in [14], in experiment [15], in experiment [16] and in experiment [17] was “inactive” throughout. Further, the call in experiment [18] was inactive.
As for `CCCCCCCCc1ccc(O)cc1`, the Potency entry in experiment [1], in experiment [2], in experiment [3], in [4], in experiment [5] and in experiment [6] was “inactive” in each case. Also, the Potency result in experiment [8], in [9], in experiment [10], in [11], in experiment [12] and in experiment [13] was “inactive” each time. Also, the Potency result in [14], in experiment [15], in [16] and in experiment [17] was “inactive” each time. Also, the compound was called inactive in experiment [18].
For the compound `CCCCC(CC)COC(=O)c1ccccc1C(=O)OCC(CC)CCCC` (stereo not given), the Potency result in experiment [1], in [2], in experiment [3], in experiment [4], in experiment [5] and in experiment [6] was “inactive” throughout. Besides, the Potency entry in experiment [7], in experiment [8], in experiment [9], in experiment [10], in experiment [11] and in [12] was “inactive” throughout. Moreover, the Potency result in [13], in experiment [14], in [15], in experiment [16] and in experiment [17] was “inactive” each time.
As to `O=[N+]([O-])c1c(Cl)c(Cl)cc(Cl)c1Cl`, the Potency result in experiment [1], in [2], in experiment [3], in experiment [4], in experiment [5] and in experiment [6] was “inactive” in each case. Moreover, the Potency result in [7], in experiment [8], in [9], in experiment [10], in experiment [11] and in experiment [12] was “inactive” in each case. The Potency result in [13], in experiment [14], in [15], in experiment [16] and in experiment [17] was “inactive” in each case. In addition, the outcome in [18] was inactive.
Take `O=[N+]([O-])c1c2ccccc2cc2ccccc12`: the Potency entry in experiment [1], in [2], in [3], in experiment [4], in experiment [5] and in experiment [6] was “inactive” in each case. For the same compound, the Potency result in experiment [7], in experiment [8], in experiment [9], in experiment [10], in experiment [11] and in experiment [12] was “inactive” in each case. Also, the Potency entry in [13], in experiment [14], in experiment [15], in experiment [16] and in experiment [17] was “inactive” each time. Besides, the outcome in experiment [18] was inactive.
In the case of `Nc1ccc(Sc2ccc(N)cc2)cc1`, the Potency entry in [1], in experiment [2], in [3], in experiment [4], in [5] and in experiment [6] was “inactive” in each case. The Potency result in [7], in experiment [8], in experiment [9], in experiment [10], in experiment [11] and in experiment [12] was “inactive” each time. Besides, the Potency result in experiment [13], in [14], in experiment [15], in experiment [16] and in experiment [17] was “inactive” throughout. In addition, the outcome in experiment [18] was inactive.
For `CC(=O)[O][Hg][c]1ccccc1`, the Potency in experiment [1] was 5010 nM (active); in [2], 6310 nM (active); in experiment [3] it was 3160 nM (active); in experiment [4], 2510 nM (active); in experiment [5] it was 3160 nM (active); in experiment [6], 3160 nM (active). Besides, the Potency is 1580 nM (active) in experiment [7]; 1580 nM (active) in experiment [8]; 1000 nM (active) in experiment [9]; 501 nM (active) in experiment [10]; 1000 nM (active) in experiment [11]; 631 nM (active) in experiment [12]. Also, the Potency is 631 nM (active) in experiment [13]; 631 nM (active) in experiment [14]; 794 nM (active) in experiment [15]; 794 nM (active) in experiment [16]; 1260 nM (active) in [17]. Also, the compound was called inactive in [18].
